This excerpt belongs to a sample that is enriched for hits.
Tb PYK inh: blocks Trypanosoma brucei pyruvate kinase. Q57TT1. 0.12% of 410,000 active. Potency, µM (highest dose often 76.8 µM), usual class: inhibitors. TbPYK enzyme, Kinase-Glo Plus ATP luminescence, 45 min; also: nearly all actives have a fitted effect of over 50% in size
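Luminescent Kinase-Glo Plus end-point after 45 min room-temperature reaction of T. brucei pyruvate kinase started with 130 uM ADP (final). Buffer TEA 50 mM pH 7.2 with KCl, MgCl2, BSA, Tween-20; titration-based qHTS with fitted concentration-effect curves.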
LmPK inh: blocks Leishmania mexicana pyruvate kinase activity | Q27686 | Potency, µM (top dose mostly 57.5 µM), usual class: inhibitors | purified LmPK, Kinase-Glo ATP luminescence, 1 h | 0.37% of 290,000 active
Target sequence (Q27686 whole entry, looked up): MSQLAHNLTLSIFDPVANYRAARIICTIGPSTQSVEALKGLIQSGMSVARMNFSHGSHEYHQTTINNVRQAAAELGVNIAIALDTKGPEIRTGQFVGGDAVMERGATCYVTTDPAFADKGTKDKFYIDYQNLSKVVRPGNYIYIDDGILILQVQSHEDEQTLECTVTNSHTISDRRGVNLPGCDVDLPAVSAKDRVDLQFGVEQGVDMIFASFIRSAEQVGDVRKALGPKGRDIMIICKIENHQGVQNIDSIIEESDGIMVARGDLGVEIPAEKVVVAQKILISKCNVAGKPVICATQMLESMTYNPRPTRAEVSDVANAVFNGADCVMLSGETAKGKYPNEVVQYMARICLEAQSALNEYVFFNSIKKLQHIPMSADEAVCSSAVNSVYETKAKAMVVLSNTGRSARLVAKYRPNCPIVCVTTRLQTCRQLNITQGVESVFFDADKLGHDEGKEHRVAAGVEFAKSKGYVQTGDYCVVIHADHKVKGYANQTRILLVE
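Screened at intermediate enzyme activity to detect both inhibitors and activators: LmPK at 0.1 nM, with a 0.5 nM enzyme column as activation reference. PEP 0.5 mM, ADP 0.1 mM; ATP detected by luminescence after 1 h.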
CHX counter: counter-screen for Shiga toxin inhibitors: cycloheximide protein synthesis inhibition; cell reporter, cycloheximide protein synthesis inhibition counterscreen; max response, %; 12% of 300,000 active; in the data active = max response mostly above about 13%, no sharp cut-off; inactive = mostly below about 14%; also: read at 38.3 µM for the half of the compounds with a filed dose
Shiga toxin inh: blocks Shiga toxin action in Vero cells; 9.2% of 290,000 active; Vero cells, Shiga toxin protein synthesis inhibition reporter; inhibition, % at 38.7 µM; AID 2315; in the data active = inhibition mostly above about 28%, no sharp cut-off; inactive = mostly below about 43%
RE007 growth inh: less growth of the S. pombe RE007 Vpr strain; AID 651644; 0.21% of 360,000 active; S. pombe RE007 Vpr strain, BacTiter-Glo ATP luminescence, 24 h; Potency, µM (series often up to 92.2 µM), most hits filed as inhibitors; active = well fitted falling curve with a large enough effect; inconclusive = small, poorly fitted or top-dose-only effect; inactive = no such curve, though single readings can be large or run the other way; also: nearly all actives have a fitted effect of over 50% in size
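Fission yeast RE007 carrying one integrated HIV-1 vpr copy, seeded at OD 0.01 in PMG+AL medium with 23 nL pinned compound. Grown 24 h at 30 degrees; viability read by BacTiter-Glo luminescence after 5 min.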
Giardia FBPA inh: inhibitors of Giardia lamblia fructose-1,6-bisphosphate aldolase | 0.71% of 290,000 active | AID 2451 | purified Giardia FBPA | A8B2U2 | Potency, µM (series often up to 59.6 µM), most hits filed as inhibitors; also: nearly all actives have a fitted effect of over 55% in size
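40 nM FBPA preincubated 10 min at RT with compound (up to 57.5 uM final), then substrate plus GAPDH/TPI/NAD/arsenate coupling and diaphorase/resazurin added. Fluorescence read after 20 min at RT, 525/598 nm.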
Hits are given with their value; - = inactive; ? = inconclusive; . = no result shown; + = active, no number. Unless noted, calls follow the shape of the dose curve; as a rule, active = well fitted curve in the direction sought with a large enough effect; inconclusive = small, poorly fitted or top-dose-only effect, or another doubt; inactive = no such curve, though single readings can be large; an effect the other way counts as inactive or inconclusive.

SMILES	Tb PYK inh	LmPK inh	CHX counter	Shiga toxin inh	RE007 growth inh	Giardia FBPA inh
COc1ccc(C(=O)Nc2ccc(NC(=O)c3cccc(F)c3)cn2)cc1	-	-	-	-	-	?
CCc1cccc(CC)c1NC(=O)CSc1nc2ccc(N3C(=O)C4C5C=CC(C5)C4C3=O)cc2s1 (centres undefined)	-	-	-	-	-	-
CCOc1ccccc1NC(=O)c1cc2cc(C)ccc2n1C	-	.	.	.	.	.
CC(=O)c1cccc(NC(=O)c2ccc(C(=O)Nc3cccc(C(C)=O)c3)nc2)c1	-	-	-	-	-	-
O=C(CCN1C(=O)c2ccccc2S1(=O)=O)Nc1cccc2ccccc12	-	-	-	-	-	-
CCn1c(=O)c(C(=O)Nc2ccccc2S(N)(=O)=O)c(O)c2ccccc21	-	-	11.8	-	-	-
COc1ccc(Br)c(-c2nnc(CS(=O)(=O)c3ccccc3)o2)c1	-	-	36	89	-	.
COc1ccc2nc(SCc3cccc(C)c3)nc(C)c2c1	-	-	27	62	-	-
CCOC(=O)c1ccc(NC(=O)Nc2ccc3c(c2)OCCO3)cc1	-	-	13.2	32.2	-	-
Cc1ccc(NC(=O)c2ccncc2)cc1S(=O)(=O)N(C)C	-	-	-	-	-	-
COc1ccc(NC(=O)c2ccc(COCC(F)(F)C(F)F)cc2)cc1	-	-	52.8	+	-	-
C[C@@H]1O[C@H](O[C@@H]2C(O)[C@H](O)[C@@H](CO)O[C@H]2Oc2cc(O)c3c(=O)cc(-c4ccc(O)cc4)oc3c2)[C@H](O)[C@H](O)[C@H]1O (some centres undefined)	.	.	-	-	.	-
COCCN1C(=O)c2[nH]nc(-c3ccccc3O)c2C1c1ccc(Cl)c(Cl)c1 (centres undefined)	-	.	.	.	.	.
Cc1ccccc1N1C(=O)c2sc3nc4c(c(=O)n3c2C1=O)CCC4	?	?	-	-	-	-
O=C(NCc1ccccn1)c1ccc(COc2ccc(Cl)cc2)o1	-	-	-	-	-	-
CCOC(=O)c1cc2c(C)n(-c3ccc(C)cc3)c(C)c2ccc1=O	-	-	35	120	-	-
CC(=O)Nc1ccc(OCC=C(Cl)Cl)cc1	-	-	10.8	24.7	-	-
Cc1ccc2nc(/C(C#N)=C/c3cccc(Br)c3)[nH]c2c1	-	.	.	.	.	.
Cc1cc(C(=O)COC(=O)c2ccc(Br)o2)c(C)n1C	-	-	40	58	-	-
C=CCC(=O)N1CCCC(CNC(=O)c2ccc(-c3ccccc3)cc2)C1 (centres undefined)	-	-	-	-	-	-
O=C(c1ccc(F)cc1)n1ccc(-c2cnc(-c3ccccc3)s2)n1	-	-	41.5	73.4	-	-
COc1ccccc1C(=O)Nc1ccc(C(=O)OCc2cc(=O)n3c4c(sc3n2)CCCC4)cc1	-	.	.	.	.	.
N#CCCN(CCN1CCCC1)S(=O)(=O)c1ccc(-c2ccc([N+](=O)[O-])cc2)cc1	-	-	-	-	-	-
CS/C(N)=N/N=C/c1ccc([N+](=O)[O-])cc1	-	-	30.2	74.8	-	?
CN1CCN(c2ccc3ccccc3n2)CC1	.	.	.	.	.	-
SMILES	Tb PYK inh	LmPK inh	CHX counter	Shiga toxin inh	RE007 growth inh	Giardia FBPA inh
Cc1cc(C(N)=O)c2ccccc2n1	-	-	-	-	-	-
CCOC(=O)Cc1csc(NC(=O)CC)n1	-	-	-	-	-	-
C(=N\Nc1ccccn1)/c1ccc(N2CCOCC2)cc1	-	?	47	-	-	-
O=C(Cc1ccccc1)OCCN1CCCCC1	-	-	-	-	-	-
COc1cc2c(cc1OC)C(COc1ccccc1OC)N(C(=O)COc1ccc(Cl)cc1)CC2 (centres undefined)	-	.	.	.	.	.
COc1ccc2[nH]cc(C(=O)CN3CCCCC3)c2c1	-	-	27	-	-	-
CCn1cc(C(=O)NCCN(CC(C)C)CC(C)C)c(=O)c2cc(S(=O)(=O)N(C)C3CCCCC3)ccc21	-	.	.	.	.	.
Cc1ccc2[nH]c3c(=O)n(N)c(C)nc3c2c1	-	-	16.7	-	-	-
COC(=O)c1sc(NC(=O)c2cc(C)on2)nc1C	-	-	27	36	-	-
O=C(NC(=S)Nc1ccc(-c2ccccc2)cc1)c1ccccc1	-	.	.	.	?	.
Cc1cc(CN(C)C(=O)CCc2nnc(Cc3cccc(C(F)(F)F)c3)o2)on1	-	-	33	58	-	-
O=C(Nc1ccccc1)c1ccccc1N=Cc1cccc(O)c1	-	-	-	-	-	-
O=C1CCCC/C1=C\Nc1ccc(C(=O)O)c(O)c1	-	-	17	62	-	-

Assay outcomes from PubChem.
